Reference: PubChem BioAssay (NCI)
Where “and” joins values, the source holds several entries; their conditions need not be identical. Equal values may be shown once. This is part of a sample that, as a whole, favours compounds with a hit. Of some 83,000 tested, about 20% had one in any assay.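 Plates (96-well) were seeded with cells, treated with compound at one concentration, and incubated for 48 hours before percent growth was determined.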 Some compounds were tested as several samples or in several runs, with calls that do not always agree. Calls of active or inactive are those of the source.

tested on: HT29 colon; assay: NCI-60 one-dose screen, 48 h (100 = growth as untreated, 0 = no growth, -100 = all killed); settings: 10 µM
Method: Growth inhibition of the HT29 human tumor cell line is measured as a screen for anti-cancer activity. Cells are grown in 96 well plates and exposed to the test compound for 48 hours. Compounds are tested at a single concentration, which is 10^-5 M for most compounds. The reported endpoint is percent growth (GI% or GIPRCNT), where numbers from 0 - 100% represent growth inhibition, and numbers from -100% - 0 represent cell death. For example, a value of 40 represents 60% growth inhibition. A value of 0 means no net growth occurred over the course of the experiment. A value of -40 indicates 40% of cells at the beginning of the experiment died by the end of the experiment. A value of -100 means all cells are dead at the end of the experiment.
NCI-60 Human Tumor Cell Lines Screen was performed using the standard one-dose NCI protocol, which is described in more detail at https://dtp.cancer.gov/discovery_development/nci-60/default.htm.
Compounds with GIPRCNT values below 10 were considered active. Activity score was based on GIPRCNT using the following formula: […]
Score is 0 for GIPRCNT values of 100 or above, 50 for GIPRCNT values of 0, and 100 for GIPRCNT values of -100.

Row | SMILES | growth
1 | Cc1[nH]c(-c2nc3ccccc3[nH]2)c(C)c1C(=O)NC(C)C1CCCCC1 (stereo not given) | 94.8% (inactive)

same assay, conditions: 10 µM unless noted

Row | SMILES | growth
2 | O=C(Nc1cccc(-n2ccc3c(NC(=O)c4ccccc4)nccc32)c1)c1ccc(Cl)c(C(F)(F)F)c1 | 43% (inactive)
3 | CC(C)CNC(=O)c1ccccc1C(=O)NC1(C(=O)NCC(C)C)CCCC1 | 105% (inactive) and 104% (inactive)
4 | CCOC(=O)Nc1ccc2c(c1)/C(=N\NC(N)=S)c1ccccc1-2 | 29.6% (inactive) and 25.8% (inactive)
5 | CCN(CC)C(=O)c1cccnc1 | 103% (inactive)
6 | CCOC(=O)Nc1nc2ccccc2[nH]1 | 104% (inactive) and 20.8% (inactive)
7 | CN1CCN(Cc2occc(=O)c2O)CCN(C)CCN(Cc2occc(=O)c2O)CC1 | 96.3% (inactive) and 11.1% (inactive)
8 | O=C1C2=C(C(=O)c3ccccc31)C(O)(S(=O)(=O)O)C(O)(S(=O)(=O)O)C1N=CC=CC21 (stereo not given) | 46.6% (inactive) and 21.4% (inactive)
9 | CC1(c2ccc3ccccc3c2)CCC(=O)O1 (stereo not given) | 96.9% (inactive)
10 | Oc1nc(NCCc2ccccc2)sc1/C=C1\C=Nc2ncccc21 | 27.8% (inactive) and 30.6% (inactive)
11 | O=C1OC2(c3ccccc31)c1ccc(O)c(O)c1Oc1c2ccc(O)c1O | 102% (inactive) and 116% (inactive)
12 | CCOc1ccc(Nc2c3ccccc3nc3ccccc23)cc1 | 98% (inactive) and 4.3% (active) and 10.5% (inactive)
13 | CCOc1ccc2c(S(=O)(=O)O)cccc2c1[N+](=O)[O-] | 105% (inactive) and 117% (inactive)
14 | Cc1ccc2nc3c(nc2c1)-c1cccc2cccc-3c12 | 80.3% (inactive)
15 | CCN(CC)CCCC(C)N(Cc1ccccc1)CC(O)c1ccc(Cl)cc1 (stereo not given) | 108% (inactive) and 92.5% (inactive)
16 | Cc1nn(-c2ccc(Cl)cc2)c2ncnc(N/N=C/c3ccccc3O)c12 | 20.1% (inactive) and 31.1% (inactive)
17 | CN1CCN(c2ccc3nc(-c4c(N)c5c(F)cccc5[nH]c4=O)[nH]c3c2)CC1 | 1.59% (active) and 10.3% (inactive)
18 | OC1CCC(Oc2cccc3cnc(Nc4ccc5nc[nH]c5c4)nc23)CC1 (stereo not given) | 2.98% (active) and 46% (inactive)
19 | CCNC(=O)Nc1ccc(-c2nc3c(c(N4CCOC[C@@H]4C)n2)CCN(C2COC2)C3)cc1 | 49.7% (inactive) and 15.9% (inactive)
20 | CC1CCCC(=O)O1 (stereo not given) | 106% (inactive) and 99.8% (inactive)

Row | SMILES | growth
21 | Nc1ccc2ccc(N)cc2c1 | 94.2% (inactive)
22 | CN(C)c1ccc(C(Cc2ccc3ccccc3n2)Cc2ccc3ccccc3n2)cc1 | 0.736% (active) and 59.7% (inactive)
23 | OCc1ccccn1 | 104% (inactive)
24 | COc1cc2nc(N3CCN(C(=O)C4COc5ccccc5O4)CC3)nc(N)c2cc1OC (stereo not given) | 71.4% (inactive) and 93.9% (inactive)
25 | c1ccc2c(CC3=NCCN3)cccc2c1 | 103% (inactive) and 96.3% (inactive)
26 | Nc1nc2ncc(CNc3ccc(C(=O)N[C@@H](CCc4nn[nH]n4)C(=O)O)cc3)nc2c(=O)[nH]1 | 104% (inactive) and 92.3% (inactive)
27 | COc1ccc(/C(C#N)=C/c2ccccn2)cc1 | 106% (inactive) and 103% (inactive)
28 | O=S1(=O)CC(Br)C(Br)C1 (stereo not given) | 27.7% (inactive) and 79% (inactive)
29 | COc1ccc(NC(=S)Nc2ccccn2)cc1 | 107% (inactive)
30 | CC12CCC(CC1)C(C)(C)O2 | 95.1% (inactive)
31 | Nc1ccc(N=Nc2ccc(S(=O)(=O)O)cc2)cc1S(=O)(=O)O | 118% (inactive) and 96.2% (inactive)
32 | NS(=O)(=O)c1cc2c(cc1Cl)NC(C(Cl)Cl)NS2(=O)=O (stereo not given) | 101% (inactive) and 114% (inactive)
33 | Clc1ccc(NC(Nc2ccc(Cl)cc2)C(Cl)(Cl)Cl)cc1 | 101% (inactive) and 98.4% (inactive)
34 | CC(C)Cc1ccc(C(C)C(=O)NCc2ccc(Cn3c(=O)sn(CCCCl)c3=O)cc2)cc1 (stereo not given) | 104% (inactive) and -64% (active)
35 | Cc1ccc(-c2noc(C)n2)cc1 | 98.3% (inactive)
36 | Nc1nc(SC/C=C/CCl)c2[nH]cnc2n1 | 108% (inactive) and 95.5% (inactive)
37 | O=C1OC(Oc2ccc(Br)cc2)(c2ccccc2)c2ccccc21 (stereo not given) | 74.6% (inactive) and 70.6% (inactive)
38 | O=C(O)c1cc(C(=O)O)cc([N+](=O)[O-])c1 | 105% (inactive)
39 | OCCN1CCN(CCCN2c3ccccc3Sc3ccc(Cl)cc32)CC1 | 1.64% (active) and 18.2% (inactive)

same assay, conditions: 100 µM

Row | SMILES | growth
40 | Cc1[nH]c(-c2nc3ccccc3[nH]2)c(C)c1C(=O)NC(C)C1CCCCC1 (stereo not given) | -38.4% (active)
